The list is not random: actives were taken first. Their share in the collection is about 3%.
MITF TRPM1 inh – reduces MITF-dependent TRPM1 promoter luciferase signal; hit rate 0.83% among 330,000; inhibition, % at 12.5 µM; SK-MEL-5 TRPM1 promoter luciferase, 24 h;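 active = mean inhibition across replicates of 60% or more, whatever share of single replicates reaches that level; inconclusive = some that reach 60%, reason not given; inactive = mean inhibition across replicates below 60%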
EWS-Fli inh – blocks EWS/Fli oncoprotein-driven transcription; inhibition, % at 12.6 µM; A673 NR0B1-luciferase reporter, viability-normalised; hit rate 0.67% among 350,000;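 active = mean inhibition of at least 50% after viability correction, with every replicate also passing that limit; inconclusive = mean reaches 50% but only one of two replicates passes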;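 also: firefly luciferase signal divided by Alamar Blue viability fluorescence both relative to DMSO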
ABHD5 PLIN5 PPI – ABHD5-PLIN5 protein interaction inhibition; Q00G26+Q8WTS1; Split G. princeps luciferase complementation, luminescence, 4 h; inhibition, % at 4 µM; hit rate 0.78% among 360,000;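 active = inhibition above the mean inhibition across every tested compound plus 3 SD, cut at about 22% in these data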
Target sequence (Q00G26 whole entry, looked up): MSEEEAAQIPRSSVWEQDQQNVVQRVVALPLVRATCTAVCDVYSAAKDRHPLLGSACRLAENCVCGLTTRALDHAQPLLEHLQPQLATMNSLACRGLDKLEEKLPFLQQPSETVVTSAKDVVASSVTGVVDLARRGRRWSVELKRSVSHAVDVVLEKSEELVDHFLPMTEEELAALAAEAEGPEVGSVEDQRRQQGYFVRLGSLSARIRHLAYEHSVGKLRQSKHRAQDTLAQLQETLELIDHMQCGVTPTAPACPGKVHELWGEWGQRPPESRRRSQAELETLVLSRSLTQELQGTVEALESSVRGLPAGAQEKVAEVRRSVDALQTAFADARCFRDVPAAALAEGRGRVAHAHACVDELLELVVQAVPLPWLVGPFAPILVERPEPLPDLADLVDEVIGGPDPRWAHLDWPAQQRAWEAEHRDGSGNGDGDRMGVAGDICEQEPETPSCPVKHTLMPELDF
Target sequence (Q8WTS1 whole entry, looked up): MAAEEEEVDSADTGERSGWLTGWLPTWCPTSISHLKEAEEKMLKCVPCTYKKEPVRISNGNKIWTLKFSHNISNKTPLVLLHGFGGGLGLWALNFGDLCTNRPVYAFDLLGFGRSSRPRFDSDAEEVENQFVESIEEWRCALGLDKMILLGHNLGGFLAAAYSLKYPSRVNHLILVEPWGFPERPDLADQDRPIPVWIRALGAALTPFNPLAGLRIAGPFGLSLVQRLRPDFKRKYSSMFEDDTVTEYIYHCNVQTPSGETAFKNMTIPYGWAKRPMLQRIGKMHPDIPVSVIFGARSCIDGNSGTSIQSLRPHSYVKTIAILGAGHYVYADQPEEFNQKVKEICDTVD
Shn3 inh set2 – Schnurri-3 reporter inhibition in Clone20 osteoblasts. Clone20 osteoblast Shn3 3'UTR firefly luciferase, 24 h. inhibition, % at 12.5 µM. hit rate 0.52% among 360,000. AID 588674;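 active = mean inhibition of at least 75% with every replicate also reaching 75%; inconclusive = mean inhibition at least 75% but some replicate below; inactive = mean inhibition below 75%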
Peg3 prom inh – inhibitors of Peg3 promoter | inhibition, % at 20 µM | HeLa PEG-Prom luciferase reporter, luminescence, overnight | hit rate 1.7% among 360,000;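 active = inhibition of at least 50% at 20 µM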
PAX8 reporter – inhibitors of PAX8 transcriptional activity in RMG-I cells; RMG-I TPO-luciferase reporter, SteadyGlo, 24 h; inhibition, % at 12.6 µM; hit rate 1.2% among 360,000;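 active = mean replicate inhibition at least 60% with every replicate also reaching 60%; inconclusive = only one of the two criteria is met; inactive = mean below 60% and not all replicates reaching 60%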;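 also: luciferase light reporting Pax8 driven TPO promoter activity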
Hits are given with their value; - = inactive; ? = inconclusive; . = not tested or not shown.

SMILES	MITF TRPM1 inh	EWS-Fli inh	ABHD5 PLIN5 PPI	Shn3 inh set2	Peg3 prom inh	PAX8 reporter
COc1ccc(O)c(/C=N/NC(=O)c2ccc(N3CCCC3=O)cc2)c1	-	-	-	-	-	106
C[C@@H]1CN([C@@H](C)CO)C(=O)c2cc(C#CC(C)(C)O)cnc2O[C@@H]1CN(C)Cc1ccccn1	.	-	.	.	.	-
Cc1noc(C)c1S(=O)(=O)Nc1ccc2c(c1)CC(=O)N([C@H](C)CO)C[C@@H](C)[C@@H](CN(C)Cc1ccc(C(F)(F)F)cc1)O2	.	-	.	.	.	.
O=C(N/N=C/c1ccc(N2CCOCC2)cc1)c1ccccc1OCCOc1ccccc1	-	-	-	-	62.4	-
C[C@H](CO)N1C[C@H](C)[C@@H](CN(C)CC2CCCCC2)Oc2ccc(NC(=O)Nc3cccc4ccccc34)cc2C1=O	.	-	.	.	.	.
O=C(Nc1cccc(F)c1)N1CCCCN2[C@@H](CO)[C@H](c3ccc(-c4ccccc4F)cc3)[C@@H]2C1	.	-	.	.	.	-
Cc1ccc(-n2ncc(C(=O)Nc3cc(Cl)cc(Cl)c3)c2C2CCNCC2)cc1C	85	62	-	-	60	-
OCC1CCCN(C(=S)Nc2ccc(OC(F)F)cc2)C1 (stereo not drawn)	-	-	-	-	-	136
Cc1ccccc1Cn1ccc(=NCc2ccccc2)cc1	.	-	.	.	.	85
Cc1ccc(OCC(O)Cn2c(=N)n(Cc3ccccc3)c3ccccc32)cc1 (stereo not drawn)	-	.	-	81.3	108.4	.
O=C(Nc1ccccc1)N1C[C@@H]2N[C@H](C1)[C@@H]2c1ccc(/C=C/c2ccccc2)cc1	.	-	.	.	.	113
C[C@H](CO)N1C[C@H](C)[C@@H](CN(C)Cc2ccc(Cl)c(Cl)c2)OCCCC[C@H](C)Oc2ccc(NC(=O)c3ccccc3)cc2C1=O	.	-	.	.	.	-
NC(=O)N/N=C/c1c(Sc2nnnn2-c2ccccc2)nc2ccccn2c1=O	-	-	-	-	103.3	-
CN1C(=S)N(c2cccnc2)C(=O)/C1=C\c1ccc(N(C)C)cc1	-	-	-	-	-	-
O=C(Nc1cccc2ccccc12)c1ccc([N+](=O)[O-])o1	-	-	-	-	-	69
COC(=O)[C@H]1[C@@H](O)[C@@]2(O)c3c(OC)cc(OC)cc3O[C@@]2(c2ccc(OC)cc2)[C@@H]1c1ccc(F)cc1	.	-	.	.	.	98
COc1ccccc1/C=C\C=N\n1c(-c2ccc(Cl)cc2)n[nH]c1=S	-	-	-	-	-	-
COc1ccc(S(=O)(=O)N(C)C[C@@H]2Oc3c(NC(=O)C4CCOCC4)cccc3C(=O)N([C@@H](C)CO)C[C@@H]2C)cc1	.	-	.	.	.	.
COc1ccc(CN(C)C[C@@H]2OCCCC[C@H](C)Oc3ccc(NC(=O)Nc4cccc5ccccc45)cc3C(=O)N([C@@H](C)CO)C[C@@H]2C)cc1	.	65.2	.	.	.	-
COc1ccccc1C(CNC(=O)c1cccc(S(=O)(=O)N2c3ccccc3CC2C)c1)N(C)C (stereo not drawn)	-	-	23.1	-	-	-
CC(=O)Nc1ccc2c(c1)C(=O)N(C)[C@H]1CC[C@H](CC(=O)Nc3cccc(C(C)C)c3)O[C@@H]1CO2	.	-	.	.	.	-
O=C(N/N=C/c1cc(Br)ccc1O)C(=O)Nc1ccccc1OC(F)(F)C(F)F	65.5	.	-	85.4	57.4	.
COc1ccc(OCC(O)Cn2c(=N)n(Cc3ccccc3)c3ccccc32)cc1 (stereo not drawn)	-	.	-	-	-	-
CCN(CCNCC(O)COCc1ccc(Cl)cc1)c1cccc(C)c1 (stereo not drawn)	-	-	-	-	103	-
COc1ccc(CCN2C(=O)c3[nH]nc(-c4ccccc4O)c3C2c2cccc(Cl)c2)cc1 (stereo not drawn)	-	.	-	-	98	.
SMILES	MITF TRPM1 inh	EWS-Fli inh	ABHD5 PLIN5 PPI	Shn3 inh set2	Peg3 prom inh	PAX8 reporter
O=C(C[C@H]1CC[C@H]2[C@@H](COC[C@@H](O)CN2C(=O)c2ccccc2)O1)N1CCOCC1	.	-	.	.	.	-
Cc1ccc2c(C(=O)CCl)c(C)[nH]c2c1	69	-	-	-	-	-
Cc1cc2c(=Cc3ccc(N(C)C)cc3)c3ccccc3n2[n+]1C	101	-	-	-	97	.
Cc1ccc(S(=O)(=O)N[C@@H]2CC[C@@H](CC(=O)N3CCC(Cc4ccccc4)CC3)O[C@H]2CO)cc1	.	-	.	.	.	-
COc1ccc(CN(C)C[C@@H]2OCCCC[C@H](C)Oc3ccc(NC(=O)CCCN(C)C)cc3C(=O)N([C@@H](C)CO)C[C@H]2C)cc1	.	-	.	.	.	-
Cc1ccc(NC(=O)c2ccccc2)cc1	-	.	-	-	-	-
CCCC#Cc1ccc([C@@H]2[C@@H](CO)N3CCCCN(S(=O)(=O)c4ccccc4F)C[C@@H]23)cc1	.	-	.	.	.	-
O=C(C[C@@H]1C[C@@H]2c3cc(NS(=O)(=O)c4ccc(F)cc4)ccc3O[C@@H]2[C@@H](CO)O1)NCc1ccc(-c2ccccc2)cc1	.	-	.	.	.	87
O=C(COc1ccc(C(=O)c2ccc(F)cc2)cc1)NCc1ccc(F)cc1	-	57	-	-	-	-
O=C1OC(c2ccccc2)(c2cc(Br)ccc2O)c2ccccc21 (stereo not drawn)	-	-	-	-	104.2	-
CCCC[C@@H]1Cc2[nH][nH]c(=O)c2[C@@H](c2ccc(Cl)cc2)O1	.	-	22.6	.	.	-
N/C(=N\N=C/c1ccc(F)cc1)N/N=C\c1ccc(F)cc1	-	-	-	-	-	-
CCOC(=O)N1CCc2c(sc(NC(=O)CN3CCN(C)CC3)c2C(=O)Nc2ccccc2)C1	-	-	-	-	-	-
NC(Cc1ccc(C(F)(F)F)cc1)c1csc(Nc2cc(Oc3ccccc3)ncn2)n1 (stereo not drawn)	.	-	-	-	105.6	-
COc1ccc(C(C)NC(=O)c2ccc(Br)cc2)cc1OC (stereo not drawn)	-	-	-	-	-	137.9
NC(COCc1ccccc1)c1csc(Nc2ccccn2)n1 (stereo not drawn)	.	-	-	-	-	-
COc1ccc2c(c1)CC(N1CCN(C)CC1)c1cc(OC)ccc1S2 (stereo not drawn)	-	-	-	-	68.9	-
Cc1noc(C)c1NC(=O)Nc1ccc2c(c1)CC(=O)N([C@H](C)CO)C[C@@H](C)[C@@H](CN(C)CC1CCCCC1)O2	.	-	.	.	.	.
N#Cc1ccc(NC(=O)Cn2c3[n+](c4ccc(C(F)(F)F)cc42)CCCCC3)cc1	-	-	-	-	-	-
CN(C)C(=O)C[C@@H]1CC[C@H](NC(=O)C2CC2)[C@H](CO)O1	.	-	.	.	.	.
C[C@@H]1CN([C@@H](C)CO)C(=O)c2c(c3ccccc3n2C)-c2ccccc2CO[C@@H]1CN(C)S(=O)(=O)c1ccsc1	.	-	.	.	.	-
O=C(NC(=C(Cl)Cl)S(=O)(=O)c1ccc(Cl)cc1)c1ccccc1	-	-	-	-	61	-
CC(=O)c1cn(CCOc2cc(C)ccc2C)c2ccccc12	-	-	-	90	-	-
C[C@H](CO)N1C[C@H](C)[C@H](CN(C)C(=O)Nc2ccccc2)Oc2ncc(C#Cc3ccc(C(F)(F)F)cc3)cc2C1=O	.	-	.	.	.	.
C[C@H]1CN([C@@H](C)CO)C(=O)c2cccc(NC(=O)C3CC3)c2O[C@@H]1CN(C)Cc1ccncc1	.	-	.	.	.	-
CC=Cc1ccc2n(c1=O)C[C@@H]1[C@@H](CO)[C@H](C(=O)NCCC)[C@H]2N1Cc1cccnc1 (mixture of isomers)	.	-	.	.	.	-
Cc1noc(C)c1NC(=O)N(C)C[C@H]1Oc2ccc(NS(=O)(=O)c3c(C)noc3C)cc2C(=O)N([C@@H](C)CO)C[C@H]1C	.	-	.	.	.	.

Bioassay records as filed in PubChem BioAssay.
